# Source: PubChem BioAssay (National Center for Advancing Translational Sciences (NCATS))
# Only some compounds are listed: those with a hit (about 3.4% of all), similar ones and a draw of the others.
# Tau fluor cs – Counterscreen qHTS for Inhibitors of Tau Fibril Formation, Fluorescence Polarization. tau K18 P301L Alexa594 fluorescence, heparin fibrillization. 0.93% of 280,000 active. Potency, µM (series often up to 57.7 µM), without a hit: at the highest dose activity change, negative = decrease. AID 1463, 2008; also: nearly all actives have a fitted effect of over 55% in size
#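 Human tau K18 P301L (15 uM unlabeled, 0.24 uM Alexa 594-labeled) in 100 mM sodium acetate pH 7 with 20 uM heparin, 6 hr at 37 C. ThT 30 uM added, 1 hr ambient; Alexa 594 FP and total fluorescence read at 555/632 nm.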
# JMJD2E inh – qHTS Assay for Inhibitors of Human Jumonji Domain Containing 2E (JMJD2E). Lysine-specific demethylase 4E (Homo sapiens), B2RXH2. JMJD2E catalytic domain, FDH-coupled NADH fluorescence (FDH is formaldehyde dehydrogenase). Potency, µM (doses to about 57.1 µM), for inactives: at the highest dose activity change, negative = inhibition, actives largely listed as inhibitors. 1.6% of 230,000 active. AID 2147, 2009; active = well fitted inhibition curve with a large enough effect, not every such curve was filed as active; inconclusive = small, poorly fitted or top-dose-only effect, or another doubt; inactive = no such curve, though single readings can be large or run the other way;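 also: 0% = wells with enzyme and -100% = buffer wells without enzyme; nearly all actives have a fitted effect of over 50% in size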
# Tau ThT inhib – qHTS for Inhibitors of Tau Fibril Formation, Thioflavin T Binding. recombinant tau K18 P301L, heparin-induced fibrillization, ThT fluorescence. Potency, µM (series often up to 57.4 µM), without a hit: top-dose activity, negative = inhibition, actives largely listed as inhibitors. 2.1% of 270,000 active. AID 1460, 2008; also: nearly all actives have a fitted effect of over 55% in size
# Target sequence (P10636 561-689 P618L limits assumed): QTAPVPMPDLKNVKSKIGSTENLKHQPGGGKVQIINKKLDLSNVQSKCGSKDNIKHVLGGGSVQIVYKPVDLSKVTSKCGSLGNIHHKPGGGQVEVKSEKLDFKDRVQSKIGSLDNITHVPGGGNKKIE
#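 ThT emission at 510 nm, taken 1 hr after adding 30 uM dye, quantifies aggregates formed when 20 uM heparin acts on human tau K18 P301L for 6 hr at 37 C.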
# GoLoco inh red – qHTS Assay for Inhibitors of RGS12 GoLoco Motif Activity (Red Fluorophore); Potency, µM (highest dose often 61.6 µM), without a hit: top-dose activity, negative = inhibition, hits mostly inhibitors; Guanine nucleotide-binding protein G(i) subunit alpha-1 (Homo sapiens), P63096; AID 880, 2007; 0.44% of 230,000 active; Gai1:RGS12 GoLoco peptide FP, rhodamine, 10 min; active = well fitted inhibition curve with a large enough effect, not every such curve was filed as active; inactive = no such curve, though single readings can be large or run the other way; also: nearly all actives have a fitted effect of over 30% in size
# Target sequence (P63096 whole entry, looked up): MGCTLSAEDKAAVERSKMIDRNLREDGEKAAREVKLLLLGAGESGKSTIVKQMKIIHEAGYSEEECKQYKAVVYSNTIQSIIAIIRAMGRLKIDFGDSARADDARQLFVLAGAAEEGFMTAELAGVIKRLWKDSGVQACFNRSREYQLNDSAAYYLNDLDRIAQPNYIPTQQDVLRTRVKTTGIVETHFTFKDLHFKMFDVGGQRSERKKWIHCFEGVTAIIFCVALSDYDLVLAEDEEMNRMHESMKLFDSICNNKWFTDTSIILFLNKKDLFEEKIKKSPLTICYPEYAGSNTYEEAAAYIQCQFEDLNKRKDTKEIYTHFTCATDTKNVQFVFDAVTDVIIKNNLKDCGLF
# Tau fibril FP – qHTS for Inhibitors of Tau Fibril Formation, Fluorescence Polarization; AID 1468, 2008; Potency, µM (top dose mostly 57.7 µM), without a hit: at the highest dose activity, negative = inhibition, usual class: inhibitors; 0.39% of 280,000 active; Microtubule-associated protein tau (Homo sapiens), P10636; K18 P301L tau heparin fibrillization, Alexa594 FP, 6 h; also: nearly all actives have a fitted effect of over 55% in size
#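 Compound effects on tau fibrillization are measured by Alexa 594 fluorescence polarization (ex 555, em 632 nm). K18 P301L tau is used at 15 uM with 0.24 uM labeled tracer, and 20 uM heparin induces aggregation over 6 hr at 37 C.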
# * = called active by the depositor; ? = inconclusive; · = not tested or not shown; ! = a repeat was not active; [ ] = another dose, or the depositor's remark. Unless noted, calls follow the shape of the dose curve; as a rule, active = well fitted curve in the direction sought with a large enough effect; inconclusive = small, poorly fitted or top-dose-only effect, or another doubt; inactive = no such curve, though single readings can be large; an effect the other way counts as inactive or inconclusive. Unless noted, % is scaled to controls: 0 for no effect and ±100 for the full control effect; potency is read from the fitted curve at half-maximal effect.
SMILES,Tau fluor cs,JMJD2E inh,Tau ThT inhib,GoLoco inh red,Tau fibril FP
Fc1ccccc1-c1ccc(/C=N/Nc2nc3ccccc3[nH]2)o1,14µM*[quencher],?,6.3µM*,15%,9%
Cc1cccc2sc(NC(=O)C3CCN(S(=O)(=O)c4cc([N+](=O)[O-])ccc4Cl)CC3)nc12,?,13µM*,?,-39%,11%
COC(=O)c1ccc(NC(=O)N2CCN(c3nnc(C)c4c(C)n(-c5ccccc5)nc34)CC2)cc1,0%,·,-17%,·,0%
Cc1ccccc1NC(=O)c1cccc2nc3ccccc3nc12,?,7%,8.9µM*,60%,?
CN(C)c1ccc(/C=N/NC(=O)C(=O)/C=C2\NC3(CCCC3)Cc3ccccc32)cc1,-10%,2%,2.2µM*,34%,7%
Cc1ccc(NS(=O)(=O)c2ccc3nc(-c4ccccc4)[nH]c3c2)cc1Cl,?,·,?,·,10µM*
O=C1Nc2ccc(Br)cc2C12NNc1ccccc1O2 (centres undefined),7.1µM*[quencher],-1%,8.9µM*,5%,15%
Oc1cc(-n2cccn2)c(O)cc1-n1cccn1,16µM*[quencher],16µM*,16µM*,29%,?
COc1cc2c(C#N)c(N3CCCC3)nc(N)c2c(N)n1,?,?,?,6%,11%
CC(C)c1ccc(Nc2c(-c3ccco3)nc3ccccn23)cc1,?,·,-18%,·,-7%
Nn1cnnc1N/N=C\c1ccc(-c2ccccc2[N+](=O)[O-])o1,?,4.5µM*,7.9µM*,3%,?
COc1cc(-c2noc(-c3cccc(Cl)c3)n2)cc(OC)c1OC,8%,9%,5%,-30%,3%
O=C1NN(c2ccccc2)C(=O)/C1=C\c1coc2ccc(O)cc2c1=O,?,-1%,14µM*,0%,-13%
N#CC1=C(N)N(c2ccc(F)cc2)C2=C(C1c1ccc(O)cc1)S(=O)(=O)CC2 (centres undefined),?,20µM*,16µM*,236%,?
COC(=O)c1sc(-c2ccccc2)cc1NC(=O)Nc1ccccc1Cl,-29%,·,0%,·,?
CCOc1cc(C(=O)Nc2ccc3nc(Nc4cccc(Cl)c4)cc(C)c3c2)cc(OCC)c1OCC,2.2µM*[quencher],·,?,·,-7%
Cc1cc2ccccc2n1CCNC(=O)c1ccc(Br)cc1,?,·,?,·,-3%
CCOC(=O)Cc1csc(NC(=O)c2sc3nc4ccc(CC)cc4cc3c2N)n1,-28%,?,8.9µM*,43%,3%
CCOC(=O)c1cc(S(=O)(=O)N2CCN(c3cc(Cl)ccc3C)CC2)[nH]n1,-11%,·,-6%,·,8%
CC(C)=CCc1c(O)ccc(C(=O)Cc2ccccc2)c1O,?,-2%,-17%,7%,14µM*
COc1ccc(-c2ccc(C(=S)N3CCN(C(C)=O)CC3)o2)cc1,-28%,?,28µM*,-9%,?
CCC(Sc1nc2c(sc3ccccc32)c(=O)n1CCc1ccc(OC)c(OC)c1)C(=O)N(CC)CC (centres undefined),-24%,·,?,·,2%
O=C(N/N=C\c1ccc([N+](=O)[O-])o1)c1cncc(Br)c1,-5%,-1%,·,0%,1%
O=C(Nc1ccc(Br)cc1)N1CCC(CN2CCCC2)CC1,5%,·,1%,·,-4%
COc1ccc2c(c1)Cc1sc(NC(=O)c3ccccc3C)nc1-2,?,·,?,·,-11%
SMILES,Tau fluor cs,JMJD2E inh,Tau ThT inhib,GoLoco inh red,Tau fibril FP
CN=C(Nc1cc(Cl)ccc1Cl)SC1CC(=O)N(c2ccc(C(=O)OC)cc2)C1=O (centres undefined),?,-3%,7%,8%,28µM*
CCOC(=O)C1=C(C)N[C@@]2(O)c3ccccc3C(=O)[C@@]12O,-11%,-8%,3.5µM*,8%,?
CC(C)NC(=O)Cn1nnc(-c2ccc(Cl)cc2)n1,?,-16%,25µM*,·,?
Cc1cc(N2CCN(C)CC2)nc2ccc(NC(=S)N3CCN(c4ccc(Cl)cc4)CC3)cc12,?,?,?,2%,0%
Cc1nc2ccc(N=NC3=C(O)CCCC3=O)cc2s1,-14%,-2%,13µM*,4%,12%
CC(C)c1ccc(C(=O)CSc2ncn[nH]2)cc1,-9%,25µM*,-24%,0%,-10%
Cc1c(Cl)cccc1NC(=O)CCS(=O)(=O)c1ccc2c(c1)CC(C)N2C(=O)C1CC1 (centres undefined),-1%,·,3%,·,3%
CCOC(=O)c1cnn(-c2ccc(C(=O)Nc3ccc(OC(F)(F)F)cc3)cc2)c1N,-8%,·,?,·,0%
CCOC(=O)c1sc(NC(=O)Nc2ccccc2Cl)cc1C,8.9µM*[quencher],27%,-8%,17%,?
CCOc1cc(/C=N/Nc2nc(-c3cccc(S(=O)(=O)N4CCCC4)c3)cs2)ccc1O,10µM*[quencher],8%,?,-8%,14%
COCCNC(=O)c1c(NC(=O)Cc2coc3cc(C)ccc23)sc2c1CCCC2,-24%,·,-13%,·,0%
C[C@](N)(Cc1ccc(O)c(O)c1)C(=O)O,?,16µM*!,?,11%,?
COc1ccccc1NS(=O)(=O)c1cccc(NC(=O)Nc2ccc(Cl)cc2)c1,?,1%,7%,-1%,28µM*
CCCCOc1ccc(OC(=O)c2sc3ncn(Cc4cccc(F)c4)c(=O)c3c2C)cc1,-20%,·,-2%,·,?
O=C(Nc1ccc(S(=O)(=O)NCc2ccccc2)cc1)Nc1ccc2c(c1)OCO2,4µM*[quencher],1%,?,-9%,?
COc1ccc(/C=C2\SC(=S)N(NC(=O)c3ccncc3)C2=O)cc1OC,-5%,-2%,?,24%,2%
Oc1ccccc1-c1csc(-c2ccccc2)n1,-20%,2%,-13%,20%,-15%
C/C(=N\Nc1nc2c(s1)CCCC2)c1ccc(Cl)cc1,25µM*[quencher],-23%,14µM*,0%,-12%
Cc1nc2nncn2c(NCc2ccc(Cl)cc2)c1C,-1%,·,6%,·,-4%
CCOc1ccc(NC(=O)Cn2c(=O)n(Cc3nc(-c4ccccc4)no3)c(=O)c3ccccc32)cc1,-1%,·,?,·,?
CN1C2C=C3C(C#N)=C(N)C(C#N)(C#N)[C@@H](c4cccs4)C3C1CC2 (some centres undefined),-14%,?,20µM*,27%,?
